# Experimental data as given in ChEMBL document CHEMBL3433997, “St. Jude Leishmania screening dataset” (2016).
# Target: Glucose transporter (Leishmania mexicana) (UniProt O61059)
# Test: ST_JUDE_LEISH: Cytotoxicity at 2uM final concentration against transgenic Leishmania Mexicana promastigotes LmGT2 that are glucose transport deficient and complemented with the L. Mexicana glucose transporter 2. Activity is measured by DNA content using SYBR green in vitro
# Format: functional
row,Compound,inhibition
1,CCCCCCCN1CCC(NC(=O)Nc2ccnc3ccc(OC)cc23)C(CO)C1 (centres undefined),-3.37%
2,CS(=O)(=O)N(c1cccc(F)c1)c1cc(C(=O)N[C@@H](Cc2ccccc2)[C@H](O)CNCc2cccc(C(F)(F)F)c2)cc(N2CCCC2=O)c1,-0.57%
3,CCCCc1ccc(CCNCCCCCCNCCc2ccc(O)c(O)c2)cc1,-1.2%
4,CN1CCN(c2cc3c(cc2Cl)CCN3C(=O)Cc2ccc(Cl)c(NC(=O)Nc3cccc([N+](=O)[O-])c3)c2)CC1,1.55%
5,Cc1cccc2nc(-c3cccc(-c4cccc(CNCc5ccccc5)c4)c3)[nH]c12,0.66%
6,Cc1ccc(-c2nn3c(O)c4c(nc3c2C)CCCC4)cc1,1.28%
7,Cc1ccc2c(O)c([N+](=O)[O-])c(O)nc2c1,1.6%
8,CC(C)(C)c1ccc(NC(=O)c2cccc(CN3CCCN(Cc4ccc(F)cc4)CC3)c2)cc1,1.15%
9,COc1cccc(-c2cnc(N)c(-c3nc4ccc(C(F)(F)F)cc4[nH]3)c2)c1,1.42%
10,CS(=O)(=O)NCCCNCc1cccc(-c2ccc(-c3nc4cc(C(F)(F)F)ccc4[nH]3)s2)c1,1.74%
11,O=C(c1cc(C(=O)Nc2ccccc2)c(=O)n(-c2ccccc2)c1)c1cc(Cl)ccc1O,2.58%
12,Cc1ccc(Cn2ncc(N3CCCNCC3)c(Cl)c2=O)cc1NC(=O)Nc1ccc(-c2ccccc2)cc1,4.8%
13,CS(=O)(=O)c1ccc2c(c1)CCN(CCC1CCC(NC(=O)C(=Cc3ccc(Cl)cc3Cl)c3ccc(-c4ccccc4)cc3)CC1)CC2 (centres undefined),3.51%
14,CCCCc1ccc(S(=O)(=O)Nc2ccc3c(c2)CCN(Cc2c[nH]c4cnccc24)CC3)cc1,5.76%
15,Cc1ccccc1C1CCN(C2CCC(NC(=O)/C=C/c3cccc(F)c3)CC2)CC1 (centres undefined),7.51%
16,COCCNCc1ccc(-c2ccccc2CNC2CCN(Cc3ccccc3)CC2)cc1,-0.28%
17,COc1cccc(C(O)CNc2ccnc(Nc3ccc(Cl)cc3)n2)c1 (centres undefined),1.85%
18,COc1ccc(OC)c2c1CC1NCC2c2c(OC)ccc(OC)c21 (centres undefined),0.54%
19,CCCCNCc1cc(Cl)c2ccccc2c1O,6.58%
20,COc1ccc(C2CC(c3cccs3)=NN2C(=O)COc2cccc(C(C)=O)c2)cc1OC (centres undefined),-2.22%

row,Compound,inhibition
1,O=C(Nc1cccc(CN2CCCN(Cc3ccc4c(c3)OCO4)CC2)c1)c1ccc(Cl)c(Cl)c1,8.61%
2,Nc1c(Cl)cc(C(O)CNCCCCCCOCCc2ccc(CO)s2)cc1Cl (centres undefined),2.21%
3,Cc1cc(=NN=CC=Cc2ccccc2)c2ccc(F)cc2[nH]1,-0.62%
4,Clc1ccc(CNCCCCCCCNCc2ccc(Cl)c(Cl)c2)cc1Cl,-0.86%
5,CCCCCCCC1=NN2C(=N)C(=Cc3cc(Br)c(OCc4ccc(F)cc4)c(OCC)c3)C(=O)N=C2S1,2.47%
6,Cc1nc(Cl)c2c(-c3ccccc3)csc2n1,-0.21%
7,COc1cc(C)nc2ccc(NC(=O)c3ccc(C(=O)Nc4ccc5nc(C)cc(OC)c5c4)cc3)cc12,1.25%
8,OC(CNCc1ccccc1OCc1ccccc1)c1cccc(C(F)(F)F)c1 (centres undefined),10.8%
9,O=C(/C=C/c1ccc(Cl)c(Cl)c1)NCCCCCCN1CCCN(C(=O)Nc2cc(Cl)cc(Cl)c2)CC1,-2.48%
10,COc1ccc(OCCCON2C(=N)N=C(N)NC2(C)C)cc1,1.17%
11,COc1ccccc1N1CCN(c2cccc(F)c2C#N)CC1,6.12%
12,Cc1[nH]c(C)c(-c2ccc(-c3cccc(C(F)(F)F)c3)nc2)c(=O)c1Br,6.29%
13,CCCC(=O)Nc1ccc(Cl)c(NC(=O)COc2cc(C)ccc2C(C)C)c1,8.05%
14,CCc1c[nH]c2c(N3CCCC3=O)cc(C(=O)N[C@@H](Cc3ccccc3)[C@H](O)CNC(C)(C)CCCC(C)C)cc12,8.72%
15,COc1cc(C(=O)NCCCN2CCN(c3cccc(Cl)c3)CC2)ccc1-c1nc2cc(Cl)c(F)cc2[nH]1,0.03%
16,CC1CCc2c(C(=O)N3CCc4ccccc4C3)csc2C1 (centres undefined),0%
17,COc1ccc(F)cc1-c1ccccc1CNC(=O)CN(C)S(=O)(=O)c1cc(C)cc(Cl)c1C,0.93%
18,Cc1cccc(CN2CCCN(Cc3ccc(C(=O)Nc4ccc(C(C)(C)C)cc4)cc3)CC2)c1,-0.38%
19,O=C(/C=C/c1ccc(Cl)cc1)NCCCCCN1CCC(C(=O)Nc2cccc(Cl)c2)CC1,0.58%
